We go through 24 compounds from PubChem BioAssay (NCI).

About 83,000 compounds went through this panel and 20% of them were active in at least one assay; those are over-represented in the sample as a whole.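 Single-dose data. Exposure time 48 hours. Values below 10 considered active.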 A number with no mark means an inactive call. The source made the active and inactive calls.

In the assay the test system is HL-60(TB) leukemia. Put plainly: NCI-60 one-dose screen, 48 h (100 = growth as untreated, 0 = no growth, -100 = all killed). The following applies: 10 µM unless noted.
With `O=c1[nH]c(-c2cccc(F)c2)cc2cc(F)ccc12`, the growth was -24.6% (active).

Regarding `O=C1Nc2ccccc2/C1=N/c1nc(-c2ccc(Cl)cc2)cs1`, the growth was 7.82% (active).

With `C=C(CN1CC=CCC1)[C@@H]1CC[C@]2(C(=O)OC)CC[C@]3(C)[C@H](CC[C@@H]4[C@@]5(C)CC[C@H](OC(C)=O)C(C)(C)[C@@H]5CC[C@]43C)[C@@H]12`, the growth was 49.6%.

On to `O=[N+]([O-])c1cccc(-c2nc3sccn3c2-c2ccnc(NCCCNS(=O)(=O)c3cccc(F)c3)n2)c1`, for which the growth is -21.5% (active).

Consider `C=C(CNCCc1ccc(O)cc1)[C@@H]1CC[C@]2(CO)CC[C@]3(C)[C@H](CC[C@@H]4[C@@]5(C)CCC(NCCc6ccc(O)cc6)C(C)(C)[C@@H]5CC[C@]43C)[C@@H]12` (some centres undefined), for which the growth was -65.2% (active).

As for `O=C(NCCCNc1cc(-c2cn(-c3ccccc3)nc2-c2cccc(O)c2)ccn1)c1cccc(O)c1`, the growth was 35.2%.

For `O=C(Nc1ccc(NC(=O)c2cc(=O)[nH]c3ccccc23)cc1)Nc1cccc(C(F)(F)F)c1`, the growth is 99.8%.

`NC[C@H](O)c1ccc(O)c(O)c1`: the growth was 98.8%.

In the case of `C=CCn1cc(-c2nc3ccccc3s2)c2cc(-c3ccc4c5c(cccc35)C(=O)N(CCN3CCNCC3)C4=O)ccc21`, the growth is 103%.

In the case of `COc1ccc(/C=N/NC(=O)c2cnn3c2NC(c2ccccc2)C3)cc1OC1CCCC1` (centres undefined), the growth is 101%.

`CCC(c1ccc(OC)cc1)C(CC)c1ccc(O)c(CN2CCCC2)c1` (centres undefined): the growth was -45.9% (active).

`NNc1c2ccccc2nc2ccccc12`: the growth was 9.09% (active).

Consider `O=C(/C=C/c1cccc([N+](=O)[O-])c1)c1ccc(Nc2nc(N3CCCCC3)nc(N3CCCCC3)n2)cc1`, for which the growth was 79.4%.

For the compound `CCN(C(=O)CCl)C(C)(C)C(SSSC(c1ccc(Cl)cc1)C(C)(C)N(CC)C(=O)CCl)c1ccc(Cl)cc1` (centres undefined), the growth is 42.1%.

Turning to `COc1cc2c(c(OC)c1OC)-c1ccc(N=NC(N)=S)c(=O)cc1[C@@H](NC(C)=O)CC2`, the growth was -17.7% (active).

Consider `O=C(O)c1cn(C2CC2)c2cc(N3CCN(C(=O)N/N=C/c4cccc5ccccc45)CC3)c(F)cc2c1=O`, for which the growth was 97.8%.

Regarding `COc1cc(/C=C/C(=O)N2c3ccccc3CC2C)c(OC)c2c1OCO2` (centres undefined), the growth was 91.7%.

As to `O=C1COCCN1c1ccc(NCc2cn(Cc3cccc4ccccc34)c3ccccc23)cc1`, the growth was 96.4%.

As to `Cc1ccc2c(c1)C(=O)/C(=C/c1cccc(OCC(=O)c3ccc(Cl)cc3)c1)CS2`, the growth is 43.1%.

As to `COc1cc(-c2nc3sccn3c2-c2ccnc(NCCCNS(=O)(=O)c3ccc(F)cc3)n2)ccc1F`, the growth is 64.9%.

Consider `OC(c1cc2cc(Cl)ccc2c2cc(C(F)(F)F)ccc12)C1CCCCN1` (centres undefined), for which the growth was -61.1% (active).

`COc1ccc(/C=C2\COc3ccc(O)c(O)c3C2=O)cc1OC`: the growth was -28.7% (active).

`CCOC(=O)c1ccc(NC(=O)Nc2nncs2)cc1`: the growth is 5.62% (active).

With `CN1C(=O)N2CN3CCCN(C3)CN3C(=S)NC1C23` (centres undefined), the growth is 99.8%.
